ChEMBL document CHEMBL1961873, “Compounds: GSK PKIS; Assays: Nanosyn kinase panel” (2012)

biological target: Serine/threonine-protein kinase PAK 6 (Homo sapiens) (UniProt Q9NQU5); conditions: at 0.1 µM
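Note: mean PAK6 inhibition reported from the GSK PKIS screen.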

Serine/threonine-protein kinase PAK 6 (Homo sapiens), sequence (Q9NQU5 whole entry, looked up): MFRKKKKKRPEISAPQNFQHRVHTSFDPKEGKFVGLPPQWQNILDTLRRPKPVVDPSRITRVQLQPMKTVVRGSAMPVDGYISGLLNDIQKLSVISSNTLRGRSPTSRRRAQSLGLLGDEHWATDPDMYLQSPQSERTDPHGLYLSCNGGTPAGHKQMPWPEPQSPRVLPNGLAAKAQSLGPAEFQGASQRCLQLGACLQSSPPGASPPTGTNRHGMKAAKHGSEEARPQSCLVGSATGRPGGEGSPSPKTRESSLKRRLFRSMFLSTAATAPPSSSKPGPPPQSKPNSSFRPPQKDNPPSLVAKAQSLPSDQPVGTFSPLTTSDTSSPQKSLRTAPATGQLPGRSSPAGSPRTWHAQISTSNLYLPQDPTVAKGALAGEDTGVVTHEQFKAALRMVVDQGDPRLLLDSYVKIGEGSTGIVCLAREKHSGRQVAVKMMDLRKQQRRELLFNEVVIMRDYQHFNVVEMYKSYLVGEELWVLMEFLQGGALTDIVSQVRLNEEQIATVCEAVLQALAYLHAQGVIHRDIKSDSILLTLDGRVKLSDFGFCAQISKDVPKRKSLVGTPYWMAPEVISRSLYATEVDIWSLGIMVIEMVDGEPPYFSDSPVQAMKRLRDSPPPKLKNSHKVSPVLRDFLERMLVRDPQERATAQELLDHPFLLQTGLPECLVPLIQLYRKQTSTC

| SMILES | inhibition [%] |
| --- | --- |
| COc1cccc(/C=N/Nc2ncnc3c2cnn3-c2cccc(OC)c2)c1 | -3.17 |
| COc1ccc2ncn(-c3cc(O[C@H](C)c4ccccc4Cl)c(C(N)=O)s3)c2c1 | -3.39 |
| O=C(Nc1n[nH]c2cc(-c3cc(F)ccc3F)ccc12)C1CC1 | 2.84 |
| COc1ccc(-c2ccc3c(NC(=O)C4CC4)n[nH]c3n2)cc1 | 2.86 |
| CN(C)CCOc1ccc(-c2cc(-c3ccc4c(c3)CCC4=NO)c(-c3ccncc3)o2)cc1 | 1.99 |
| COc1cc(N2CCN(C(C)C)CC2)ccc1Nc1nc(Nc2ccc(F)cc2C(=O)NC[C@@H](O)CO)c2cc[nH]c2n1 | 5.3 |
| Cc1ccc(C(=O)NC2CCC2)cc1-c1ccc(C(=O)NCC2CC2)cc1 | 3.05 |
| COc1cc(C)c(N(C)C(=O)CN(C)C)cc1Nc1nc(Nc2cccc(F)c2C(N)=O)c2cc[nH]c2n1 | -1.02 |
| CS(=O)(=O)CCNCc1ccc(-c2ccc3ncnc(Nc4ccc(OCc5ccccc5)c(Br)c4)c3c2)o1 | -8.08 |
| COc1cccc(-n2cnc3c(N/N=C/c4ccncc4)ncnc32)c1 | 5.99 |
| Cc1ccc(NC(=O)c2ccoc2)cc1-c1ccc(C(=O)NCC2CC2)cc1 | -5.33 |
| COc1ccc2cc(-c3c(-c4ccncc4)nc(-c4ccc([S+](C)[O-])cc4C)n3C)ccc2c1 (stereo not given) | -2.81 |
| CCS(=O)(=O)c1ccc(OC)c(Nc2ncc(-c3cccc(-c4ccccc4F)c3)o2)c1 | 12.3 |
| O=C1NC(=O)C(c2cccc(Cl)c2)=C1Nc1ccc(Cl)c(C(=O)O)c1 | -2.69 |
| CN(C)c1ccc2c(c1)/C(=C/Nc1ccc(S(N)(=O)=O)cc1)C(=O)N2 | 11.8 |
